Structures are written as SMILES. Records with an inconclusive call do not appear. Unmarked numbers belong to inactive results. The source made the active and inactive calls. Calls come from the whole dose curve; as a rule, active = well fitted cell-killing curve with a large enough effect; inconclusive = small, poorly fitted or top-dose-only effect; inactive = no such curve, though single readings can be large or run the other way.
Potency is the fitted concentration of half-maximal effect.

The nature of the assay: qHTS of pediatric cancer cell lines to identify multiple opportunities for drug repurposing: Primary screen for NB1643 cells (AID 1347099). Note: nearly all actives have a fitted effect of over 50% in size. Conditions: NB1643 neuroblastoma viability, CellTiter-Glo luminescence, 48 h; series mostly up to 46 µM. From the text:
Drug repurposing or repositioning has been offered as a strategy for drug development in oncology programs. This approach has special potential for childhood cancers and other rare or orphan diseases, where the expected return on new drug development has been a disincentive to pharmaceuticals. […] In this project we exploit the poly-pharmacology of drugs to discover new indications via phenotypic screening of a panel of 19 well-characterized cell lines derived from solid tumors seen in children and adolescents. The goal is to identify approved drugs with previously unrecognized anticancer properties that has the potential to reveal new mechanisms and biological processes involved in carcinogenesis or drug resistance. We employed a titration-based paradigm (quantitative high-throughput screening or qHTS), where all compounds were tested at multiple concentrations for their effect on cell viability. Concentration-response curves (CRCs) were derived directly from the primary screen, and both potency and efficacy values were used to identify compounds with robust bioactivity profiles. We screened the NIH Chemical Genomics Center (NCGC) Pharmaceutical Collection (NPC) and Mechanism Interrogation Plate (MIPE) small molecule collections of approved and investigational compounds against these cell lines; and measured metabolically active cells after 48 hours of compound treatment as a proxy for cell viability. […] Assay Submitter: Nathalia J. Martinez, National Center for Advancing Translational Sciences, National Institutes of Health, Rockville, MD, USA; email: natalia.martinez@nih.gov Shen, M et al. Quantitative high-throughput phenotypic screening of pediatric cancer cell lines identifies multiple opportunities for drug repurposing. Oncotarget 2017 Dec 19;9(4):4758-4772. PMID 29435139.
The cells were obtained from University of North Carolina (UNC), Pediatric Preclinical Testing Program (PPT), and Coriell Institute (CI). qHTS cell viability assay: Cells were assayed in growth media at a density of 500-1,000 cells/well. Five microliters of cells were dispensed into 1,536-well, white, solid-bottom, TC-treated plates (Greiner Bio One) using a multidrop dispenser and incubated at 37 degrees C, 5% CO2, under a humidified atmosphere for 5 hours. Twenty-three nanoliters of compounds and controls (neutral control DMSO or positive control bortezomib at final concentration of 2.3 µM) were subsequently transferred by Kalypsys pintool. For primary screens, the MIPE collection was tested at 11-point dilutions (final concentrations range from 0.78 nM to 46 µM) and the NPC collection at 8-point dilutions (final concentrations range from 0.59 nM to 46 µM). Compounds tested in follow-up screens were assayed at 11-point dilutions. Cells were incubated for 48 hours, followed by addition of 3 µL of CellTiter-Glo (Promega). After a 15 min incubation at room temperature, samples were analyzed for luminescence intensity using a ViewLux High-throughput CCD imager equipped with clear filters.
For orientation: Quantitative high-throughput screening tests each substance at several concentrations.
For `Cc1ccc(NC(=O)Nc2cc(C(F)(F)F)ccc2F)cc1Nc1ccc2c(c1)NC(=O)C2=Cc1ccc[nH]1`, the Potency is 11.8 µM (active). For `CN(C)CCOc1ccc(-c2nc(-c3ccc4c(c3)CCC4=NO)c(-c3ccncc3)[nH]2)cc1`, the Potency is 20.9 µM (active). For `COc1cc(Cl)cn2c(-c3cccc(NC4CNC4)n3)cnc12`, the Potency is 10.5 µM (active). Turning to `Cn1c(=O)c(Oc2ccc(F)cc2F)cc2cnc(NC3CCOCC3)nc21`, the Potency entry is “inactive”.

Consider `CCc1cc(-c2n[nH]c(C)c2-c2ccc3c(c2)OCCO3)c(O)cc1O`, for which the Potency was 10.5 µM (active). Still for that read-out and setting: in the case of `CC1CNc2c(cccc2S(=O)(=O)N[C@@H](CCCN=C(N)N)C(=O)N2CC[C@@H](C)C[C@@H]2C(=O)O)C1` (stereo not given in full) it was 5.26 µM (active); in that of `O=C1CN2Cc3c(ccc(Cl)c3Cl)N=C2N1`, “inactive”. On to `NC(N)=Nc1nc(CSCCC(N)=NS(N)(=O)=O)cs1`, for which the Potency was 8.33 µM (active). As to `O=C(O)CCC=CCC[C@@H]1[C@H](N2CCCCC2)[C@@H](O)C[C@@H]1OCc1ccc(-c2ccccc2)cc1`, the Potency is 5.9 µM (active).

`CN1CCC(COc2cnc(-c3cccc(Cn4nc(-c5cccc(C#N)c5)ccc4=O)c3)nc2)CC1`: the Potency result was “inactive”.

For the compound `CCN1C[C@H](C)n2c(c(O)c3c(=O)n(Cc4ccc(F)c(Cl)c4)nc(C(=O)NC)c32)C1=O`, the Potency result was “inactive”.

`CC(=O)Nc1cccc(-n2c(=O)n(C3CC3)c(=O)c3c(Nc4ccc(I)cc4F)n(C)c(=O)c(C)c32)c1`: the Potency was 18.7 µM (active). Same read-out and setting: in the case of `CCc1cccc(CC)c1NC(=O)N1Cc2[nH]nc(NC(=O)c3ccc(N4CCN(C)CC4)cc3)c2C1` it was “inactive”. On the same count and under the same terms, in the case of `NCc1c[nH]c(=S)n1[C@H]1CCc2c(F)cc(F)cc2C1` it was 9.35 µM (active). In the case of `CNC1[C@H](O)C(O[C@@H]2C(O)C(O[C@H]3O[C@H]([C@@H](C)NC)CC[C@H]3N)[C@@H](N)C[C@H]2N)OC[C@]1(C)O` (stereo not given in full), the Potency result is “inactive”. On the same count and under the same terms, in the case of `O=C(O)C1=CC(O)C(O)[C@H](O)C1` (stereo not given in full) it was “inactive”. Regarding `CN[C@H]1[C@@H](O[C@@H]2[C@H](O[C@@H]3[C@@H](O)[C@@H](O)[C@@H](N=C(N)N)[C@@H](O)[C@@H]3N=C(N)N)O[C@H](C)[C@@]2(O)C=O)O[C@@H](CO)[C@@H](O)[C@H]1O`, the activity change, negative = cytotoxic was 3.56% [at 9.22 µM].

Turning to `COc1ccc(-c2ccc3ncc4c(c3c2)n(-c2ccc(N3CCNCC3)c(C(F)(F)F)c2)c(=O)n4C)cn1`, the Potency was 0.264 µM (active).

Turning to `Cc1ccc(C(=O)N(CCCN)[C@@H](c2oc3cc(Cl)ccc3c(=O)c2Cc2ccccc2)C(C)C)cc1`, the Potency result is “inactive”. Same read-out and setting: under `COc1ccc(Cn2ccc3ccc(C(=O)NO)cc32)cc1` stands 14.8 µM (active). Same read-out and setting: in the case of `CC1(C)OC2CC3C4CC(F)C5=CC(=O)C=CC5(C)C4C(O)CC3(C)[C@]2(C(=O)CO)O1` (stereo not given in full) it was “inactive”; in that of `Cc1cc2nc3c(=O)[nH]c(=O)nc-3n(CC(O)C(O)C(O)CO)c2cc1C` (stereo not given), 23.5 µM (active); in that of `NC(=O)c1ncn([C@@H]2O[C@H](CO)[C@@H](O)[C@@H]2O)n1`, “inactive”.

`CC(O)=C(C#N)C(=O)Nc1ccc(C(F)(F)F)cc1`: the Potency was 23.5 µM (active).

For the compound `CN(C)c1nc(Cc2ccc(NC(=O)c3ccc(C(F)(F)F)cc3)cc2)nc(N(C)C)c1CC(=O)O`, the Potency result was “inactive”. As for `c1ccc(-c2oc3ncnc(NC[C@@H]4CCCO4)c3c2-c2ccccc2)cc1`, the Potency was 2.64 µM (active). The same measure, in the same setting: in the case of `CC(=O)O[C@]1(C(C)=O)CC[C@H]2[C@@H]3C=C(Cl)C4=CC(=O)[C@@H]5C[C@H]5[C@]4(C)[C@@H]3CC[C@@]21C` it was 14.8 µM (active); in that of `C[C@H](c1ccc(F)cc1CCCC(=O)O)N(c1cc(F)ccc1F)S(=O)(=O)c1ccc(Cl)cc1`, 14.8 µM (active). Same read-out and setting: under `OCCn1cc(-c2ccc3c(c2)CCC3=NO)c(-c2ccncc2)n1` stands 11.8 µM (active). Consider `CC1=C(CC(=O)O)c2cc(F)ccc2C1=Cc1ccc(S(C)=O)cc1` (stereo not given), for which the Potency was 7.43 µM (active). Still for that read-out and setting: under `OC[C@H]1O[C@@H](O[C@H]2[C@@H](O)[C@@](O)(CO)O[C@@H]2CO)[C@H](O)[C@@H](O)[C@@H]1O` stands “inactive”. As to `CO[C@H]1/C=C\O[C@@]2(C)Oc3c(C)c(O)c4c(O)c(c(C=NN5CCN(C6CCCC6)CC5)c(O)c4c3C2=O)NC(=O)C(C)=CC=C[C@H](C)[C@H](O)[C@@H](C)[C@@H](O)[C@@H](C)[C@H](OC(C)=O)[C@H]1C`, the Potency is 0.0105 µM (active). Still for that read-out and setting: under `Cc1cccc2c1CC[C@H](CN1CCC(c3c(Cl)cccc3Cl)CC1)C[C@@H]2O` stands “inactive”; under `Cc1ccc(NC(=O)c2ccc(CN3CCN(C)CC3)cc2)cc1Nc1nc(-c2cccnc2)cs1`, “inactive”. On to `OC(c1cc(C(F)(F)F)nc2c(C(F)(F)F)cccc12)C1CCCCN1` (stereo not given), for which the Potency entry is “inactive”.

In the case of `COc1ccc(-c2cc3nccn3c(Nc3ncccc3C(N)=O)n2)cc1OC`, the Potency is 2.35 µM (active).

On to `COc1ccc(CCC(=O)Nc2nc3ccc(Cl)cc3s2)cc1OC`, for which the Potency was 5.26 µM (active). On to `CN1CCc2c(n(Cc3ccc(C(=O)NO)cc3)c3ccccc23)C1`, for which the Potency is 11.8 µM (active).

For `N[C@@H](CC(=O)N1CCn2c(nnc2C(F)(F)F)C1)Cc1cc(F)c(F)cc1F`, the Potency is 11.8 µM (active). For the compound `COc1cc([C@H]2Oc3cc([C@H]4Oc5cc(O)cc(O)c5C(=O)[C@H]4O)ccc3O[C@H]2CO)ccc1O`, the Potency was 23.5 µM (active).

The record behind these values is PubChem BioAssay (NCATS).
